# High-throughput results as filed in PubChem.
# This is a sample that favours compounds with a hit; in the whole collection about 19% have one here.
# IL-1B inflam inh: inhibitors of inflammasome signaling (IL-1 beta secretion); activity change, % at 57.5 µM; 4.7% of 360,000 active; THP-1 LPS/ATP IL-1B secretion, AlphaLISA, 16 h; stronger effect = lower value; in the data active means activity change below about -50%; inconclusive means mostly about -30% to -49%
#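 THP-1 cells pretreated 1 hr with compounds (up to 57.5 uM final), then stimulated with LPS (250 ng/mL final) plus ATP (1.25 mM final); secreted IL-1B measured by AlphaLISA after 16 hr, decreased signal indicating inhibition.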
# ELG1 repair inh: ELG1-dependent DNA repair inhibition; 2.3% of 330,000 active; HEK293T ELG1-luciferase reporter, luminescence, 16 h; DNA damage induced by 5-fluorouridine; Potency, µM (doses to about 46.1 µM), for the others: top-dose activity change, negative = inhibition, actives largely listed as inhibitors; AID 504467; further: potency means the concentration at half of the fitted maximal effect; nearly all actives have a fitted effect of over 55% in size
#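 5-Fluorouridine DNA damage + compound/DMSO, 2,000 cells/well, 16 h, 37 °C/5% CO2. ONE-Glo, 30 min RT, luminescence. Readout = decrease in reporter signal.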
# DT40 TDP1 CPT: DT40-hTDP1 cell growth loss with CPT; chicken DT40 Tdp1-/-;hTDP1 cells + 20 nM CPT, ATP luminescence, 48 h; Potency, µM (top dose mostly 46.2 µM), for the others: at the highest dose activity change, negative = growth inhibition, usual class: inhibitors; 12% of 420,000 active; AID 686979; further: potency means the concentration at half of the fitted maximal effect; nearly all actives have a fitted effect of over 55% in size
#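 Chicken DT40 Tdp1-/- cells stably complemented with human TDP1 were seeded at 400 cells/well in medium containing 20 nM camptothecin, exposed to pin-transferred compounds, and grown at 37 °C for at least 48 hr. Viability was read as ATP luminescence.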
# TDP1 cell noCPT: qHTS for Inhibitors of human tyrosyl-DNA phosphodiesterase 1 (TDP1): qHTS in cells in absence of CPT; DT40 Tdp1-/- hTDP1 cells, no CPT, ATP luminescence, 48 h; AID 686978, 2013; Potency, µM (series often up to 46.2 µM), inactives show at the top dose activity change, negative = growth inhibition, hits mostly inhibitors; 15% of 420,000 active; further: potency means the concentration at half of the fitted maximal effect; nearly all actives have a fitted effect of over 55% in size
#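 A cellular qHTS used chicken DT40 cells lacking endogenous Tdp1 but carrying stably transfected human TDP1. Compounds were applied without camptothecin, and cell growth kinetics were judged by ATP-dependent luminescence after ≥48 hr.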
# Giardia kill: kills Giardia lamblia; Giardia lamblia trophozoite viability; activity change, % at 7.66 µM, hits read low; 0.15% of 340,000 active; AID 540267; in the data active means activity change below about -80%; inconclusive means between about -30% and that limit;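 further: parasites exposed to compound for two days anaerobically before the ATP read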
#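 Luminescence from cellular ATP indicates surviving trophozoites (100 cells/well) following 48 hrs anaerobic compound treatment at 37 deg C; signal develops 15-30 min at room temperature.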
# TDP1 inh: blocks human tyrosyl-DNA phosphodiesterase 1. recombinant TDP1, AlphaScreen DNA substrate cleavage. Potency, µM (titrated, usually from 130 µM), for the others: at the highest dose activity change, negative = inhibition, hits mostly inhibitors. 0.28% of 350,000 active. AID 485290; further: potency means the concentration at half of the fitted maximal effect; nearly all actives have a fitted effect of over 40% in size
# Target sequence (Q9NUW8 whole entry, looked up): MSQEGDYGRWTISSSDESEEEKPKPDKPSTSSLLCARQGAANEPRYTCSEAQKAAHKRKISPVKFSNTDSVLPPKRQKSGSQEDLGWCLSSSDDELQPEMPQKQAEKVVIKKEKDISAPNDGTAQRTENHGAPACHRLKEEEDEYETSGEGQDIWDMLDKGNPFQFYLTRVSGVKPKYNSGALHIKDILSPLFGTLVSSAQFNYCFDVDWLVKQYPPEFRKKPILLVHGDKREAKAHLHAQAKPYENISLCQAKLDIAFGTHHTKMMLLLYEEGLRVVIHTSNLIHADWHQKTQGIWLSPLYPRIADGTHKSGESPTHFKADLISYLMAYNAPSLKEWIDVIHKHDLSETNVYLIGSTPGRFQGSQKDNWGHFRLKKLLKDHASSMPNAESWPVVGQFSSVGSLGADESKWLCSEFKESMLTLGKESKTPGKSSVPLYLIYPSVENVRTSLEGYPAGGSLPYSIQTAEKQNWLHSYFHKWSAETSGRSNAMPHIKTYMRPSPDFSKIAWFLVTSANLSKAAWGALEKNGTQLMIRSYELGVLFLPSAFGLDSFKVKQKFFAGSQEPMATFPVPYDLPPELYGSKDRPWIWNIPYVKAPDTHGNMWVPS
#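 Compounds were preincubated with Tdp1 (1 nM final) for 15 min at room temperature before substrate (15 nM final) started a 5 min reaction; beads (10 ug/ml final) were then added for 10 min before AlphaScreen detection.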
# An asterisk follows results filed as active; i = inactive; ? = inconclusive; . = not tested or not shown; [ ] = remark or other dose. Unless noted, the call rests on the fitted dose curve; in most records, active means well fitted curve in the direction sought with a large enough effect; inconclusive means small, poorly fitted or top-dose-only effect, or another doubt; inactive means no such curve, though single readings can be large; an effect the other way counts as inactive or inconclusive. On the % scale 0 is the no-effect control and ±100 the full control effect.
SMILES,IL-1B inflam inh,ELG1 repair inh,DT40 TDP1 CPT,TDP1 cell noCPT,Giardia kill,TDP1 inh
C[C@H]1CN([C@@H](C)CO)C(=O)c2cc(NC(=O)C3CCCCC3)ccc2O[C@H]1CN(C)S(=O)(=O)c1ccccc1,-6,?,21µM*,?,7,2%
CCCCC(=O)O[C@]1(C(=O)CO)[C@H](C)C[C@H]2[C@@H]3CCC4=CC(=O)C=C[C@]4(C)[C@@]3(F)[C@@H](O)C[C@@]21C,.,.,19µM*,13µM*,.,8%
COc1cc(/C=N/NC(=O)c2ccccc2O)ccc1OC(=O)CC1SC(=O)NC1=O (centres undefined),11,?,-8%,?,-4,3%
C=CCCCCCCCCCCCC(O)CC(O)CO (centres undefined) (tested in a mixture with another compound),.,.,?,-18%,.,-10%[56.1 µM]
O=C(O)c1ccc(N/N=C/c2c(F)cccc2Cl)cc1,11,?,-1%,23%,-1,.
Cc1ccc(CNC(=S)NC2CCC(C(C)(C)C)CC2)cc1 (centres undefined),25,-5%,?,23µM*,0,6%
O=C(Cc1cccs1)NCCn1ccc2ccccc21,-15,?,-9%,-21%,17,-2%
Cc1cc(C)c2c(n1)SCCN2C(=O)Nc1ccc(C(=O)Nc2ccc(C(C)C)cc2)cc1,.,.,?,?,.,6%
CCOC(=O)c1ccc(NC(=O)N2CCN(c3ccccc3OC)CC2)cc1,3,-8%,?,?,27,-1%
Cc1ccc2nc3n(c(=O)c2c1)-c1ncccc1C(=O)NC3Cc1ccccc1 (centres undefined),-5,.,?,?,.,.
CCOC(=O)c1[nH]c2ccc(F)cc2c1NC(=O)c1cc(OC)c(OC)c(OC)c1,-4,7.3µM*,?,23µM*,7,4%
Cc1nc(NC(=O)C2CC2)sc1C(=O)Nc1ccccc1Cl,-10,?,?,?,-9,.
CCCCc1ccc(NC(=S)NCc2cccc(OC)c2)cc1,-79*,-17%,?,?,-1,5%
CN1CCN/C1=C(/C(Cl)=C(Cl)Cl)[N+](=O)[O-],-19,16%,12µM*,23µM*,-15,5%
COc1ccccc1N=C(C)C1=C(O)CC(c2ccccc2)CC1=O (centres undefined),32,-9%,0.52µM*,0.82µM*,16,2%
Cc1ccc(Cl)cc1N1CCN(C(=O)CN2C(=O)c3cccc4cccc2c34)CC1,-13,21µM*,-16%,-19%,-7,-9%
COc1ccc(-c2nnc(-c3cc4ccccc4oc3=O)o2)cc1,-10,?,-5%,?,7,2%
COc1ccc(-c2csc(C(C)(O)c3cccc(OC)c3)n2)cc1 (centres undefined),9,.,16µM*,?,.,.
CNC(=O)C1(C(F)(F)F)CC(CCCO)CCCO1 (centres undefined),.,.,.,.,-7,7%
CNc1cc2c(Nc3cccc(Br)c3)ncnc2cn1,.,.,.,.,.,-9%
CCCCn1c(=O)nc2n(-c3ccc(F)cc3)c3ccccc3cc-2c1=O,.,.,9%,-9%,.,5%[12.3 µM]
Cc1ccc(N2CCN(C(=O)c3c(C)oc4ncn(CC(C)C)c(=O)c34)CC2)c(C)c1,.,.,29µM*,7.3µM*,.,4%
COc1cccc(CNC(=O)CSc2nc3ccccc3nc2Cc2ccc(C)cc2)c1OC,.,.,0%,-3%,.,3%
COC(=O)c1sc(NC(=O)c2cc(-c3ccccc3)nc3ccccc23)c(C#N)c1C,7,-2%,8.2µM*,7.3µM*,-20,1%
NC(=O)CSc1nnc(Cc2cccs2)n1C1CCCCC1,1,?,0%,22%,7,3%
SMILES,IL-1B inflam inh,ELG1 repair inh,DT40 TDP1 CPT,TDP1 cell noCPT,Giardia kill,TDP1 inh
CCCCCc1cc(=O)oc2c(C(CCN(CC)CC)c3cc(OC)c(OC)c(OC)c3)c(OC)cc(OC)c12 (centres undefined),?,-4%,?,18µM*,-13,5%
CCc1cc(=O)oc2c3c(cc(OCC(=O)NCCCCCC(=O)O)c12)OC(C)(C)CC3,11,?,3%,12%,-4,.
O=C(Nc1ccccc1F)c1nc(SCc2ccccc2F)ncc1Cl,.,.,?,?,.,5%
Nc1nc(/C=C/c2ccc(F)cc2)nc(-c2ccccc2O)n1,20,14%,?,-29%,-10,-3%
Cc1ccc2nc(C3CCCCC3)c(Cc3ccsc3)n2c1,-11,.,13µM*,9.2µM*,.,.
COc1ccc(Nc2ncnc3sccc23)cc1OC,-4,12%,-24%,-18%,-6,.
O=C(CN1CCN(c2ccccc2O)CC1)Nc1ccc2c(c1)OCCCO2,-50*,-13%,-3%,13%,-6,4%
Cc1ccccc1C1CC(c2cccs2)Nc2nnnn21 (centres undefined),?,17%,-7%,6.5µM*,5,5%
NC(=O)N/N=C/c1ccc([N+](=O)[O-])o1,8,-17%,16µM*,3.3µM*,?,0%
O=C1N[C@@H](Cc2ccccc2)COC(=O)[C@H](Cc2ccc(F)cc2)C/C=C\C[C@H]1CC(=O)N(CCO)Cc1ccccc1,-26,?,21µM*,8.2µM*,17,2%
O=C(Nc1ccc(Cl)cc1)C1CCN(S(=O)(=O)c2ccc(Br)s2)CC1,.,.,?,23µM*,.,-5%
COc1ncc2nc(-c3cccs3)c(=O)n(-c3ccccc3)c2n1,.,.,9%,-3%,.,.
O=C(N/N=C/c1ccc(-c2ccc([N+](=O)[O-])cc2)o1)[C@H]1C[C@@H]1c1ccccc1,15,-16%,?,?,-6,.
CC(=O)c1cc2c(cc1N/C(=N/S(=O)(=O)c1ccc(C)cc1)c1ccc(Cl)cc1)OCO2,27,9%,?,-1%,13,-4%
CCCCN(C(C)=O)c1c(CC)nc2ccc(C(=O)NCCc3ccccn3)cn12,0,.,-8%,-16%,.,.
CC(=O)Nc1ccc(-c2ccnc3c2CC(C)(C(=O)Nc2cccc(C(C)=O)c2)O3)cc1 (centres undefined),?,.,?,16µM*,.,.
CCOc1ccc(NS(=O)(=O)c2cc(C(=O)N3CCCC3)ccc2Cl)cc1,12,0%,-23%,-29%,-18,2%
c1ccc(OCCN2CCN(C(c3ccccc3)c3ccccc3)CC2)cc1,-22,?,?,15µM*,1,.
Cc1cccn2c(=O)c(/C=C(\C#N)c3nc4ccccc4n3C)c(Oc3ccc(Cl)cc3)nc12,.,.,?,8.2µM*,.,1%
Cc1ccc(-n2c(/C=C/c3c(C)n(C)c4ccccc34)nc3ccccc3c2=O)cc1,.,.,2%,-15%,.,4%[2.28 µM]
